This is part of a sample that, as a whole, favours compounds with a hit. Of some 83,000 tested, about 20% had one in any assay.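 48-hour exposure, single concentration, 96-well plates; percent growth endpoint where 0 means no net growth. Active: below 10.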 Unmarked numbers belong to inactive results. The source made the active and inactive calls.

The assay concerns MDA-MB-468 breast. The assay can be described thus: NCI-60 one-dose screen, 48 h (100 = growth as untreated, 0 = no growth, -100 = all killed). The following applies: 10 µM unless noted.
Turning to `COc1ccc(/C=C/C(=O)c2ccc(Oc3ncnc4ccccc34)cc2)cc1OC`, the growth was 28.4%.

In the case of `C#Cc1nc(C2=C(C)C(=N\O)/C(=N/O)C2)cs1`, the growth was 82.6%.

As to `C=C1CCC2C3(C)COC(c4c(OC)cccc4OC)OC3CCC2(C)C1C/C=C1/C(=O)OCC1O` (stereo not drawn), the growth is 20.2%.

Regarding `Cc1ccc(C2CC3c4ccccc4C2C2CCCCN32)cc1` (stereo not drawn), the growth was -0.132% (active).

`O=C(Nc1ccc(Nc2ncnc3sc4c(c23)CCOC4)cc1)Nc1ccc(Cl)c(C(F)(F)F)c1`: the growth is 83.5%.

Turning to `Cc1ccc(-n2c(/C=C3\C(=O)Nc4ccccc43)ccc2CO)cc1`, the growth is 45.1%.

For the molecule `CCOC(=O)Nc1ccc2c(c1)C(=O)N(CCOC)c1ccccc1O2`, the growth was 20.2%.

Turning to `CSc1ccc2c(c1)c(CCN)c(C)n2Cc1ccc(Cl)c(Cl)c1`, the growth was -67.1% (active).

Consider `COc1cc(/C=C/C(=O)c2ccc(NC(=O)CSc3nnc(-c4cc(-c5ccccc5)nc5ccccc45)n3-c3ccccc3)cc2)cc(OC)c1OC`, for which the growth was 81.5%.

For the molecule `O=C1N[C@@H]2NC(=[N+]3CCOCC3)N[C@@H]2N1`, the growth is 99.6%.

With `CCOc1nc(-c2ccccc2)cc2c(O)c(C(=O)N/N=C/c3ccccc3)[nH]c(=O)c12`, the growth is 105%.

Turning to `CCN1CCN(C(=O)[C@]23CC[C@@H](C)[C@H](C)[C@@H]2C2=CC[C@@H]4[C@@]5(C)C/C(=C/c6cccnc6)C(=O)C(C)(C)[C@@H]5CC[C@@]4(C)[C@]2(C)CC3)CC1`, the growth is 16.4%.

With `CCC(C)[C@H]1OC(=O)[C@H](C(C)C)N(C)C(=O)[C@@H](C(C)C)OC(=O)[C@H](C(C)C)N(C)C(=O)[C@@H](C(C)CC)OC(=O)[C@H](C(C)C)N(C)C1=O` (stereo partly drawn), the growth is -0.281% (active).

Regarding `COc1ccc(/C=C/c2c(C(=O)/C=C/c3cccs3)c(C)nc3ccccc23)cc1`, the growth is 66.9%.

As to `O=C(Oc1cccc2ccccc12)c1ccccc1C(=O)c1ccccc1`, the growth was 103%.

In the case of `O=C1C=CC(=O)N1c1ccc(O)cc1`, the growth is 88.9%.

On to `CCN(CC)CCC(CNc1ccnc2cc(Cl)ccc12)c1ccc(Cl)cc1` (stereo not drawn), for which the growth is -86.6% (active).

`COC1=CC(c2ccc[nH]2)=N/C1=C\c1[nH]c(C)c(C(=O)CCCCCCCCC(=O)O[C@H]2CC[C@H]3C4CCc5cc(O)ccc5C4CC[C@]23C)c1C` (stereo partly drawn): the growth was 37.5%.

`O=C(Nc1ccc(-c2ccc3c(c2)NC(=O)/C3=C\c2ccc[nH]2)cc1)NC1CC1`: the growth was -4.36% (active).

For the molecule `O=C1N=c2cc3c(cc2=C/C1=C/c1sc(=S)n(CCc2ccc(O)cc2)c1O)OCCO3`, the growth is 42.5%.

For `CN(C)CCNC(=O)c1cccn2c(=O)c3cc4ccccc4cc3nc12`, the growth is -43.6% (active).

On to `C=C1C(=O)O[C@H]2[C@H]1CC/C(COC(=O)NCc1c[nH]c3ccc(OC)cc13)=C\CC[C@@]1(C)O[C@@H]21`, for which the growth is -27.8% (active).

On to `Cc1sc2ncnc(Sc3nc4ccccc4[nH]3)c2c1C`, for which the growth is -86.6% (active).

Turning to `Brc1ccc(Cn2nnnc2-c2ccn(-c3ccccc3)n2)cc1`, the growth is 71.5%.

Regarding `CN(C)CCn1c2ccc(Br)cc2c2nc3ccccc3nc21`, the growth was 13%.

As to `COc1cc(-c2cc(-c3ccc(C)cc3)nc3nc(N)[nH]c(=O)c23)ccc1Oc1ccnc2cc(Cl)ccc12`, the growth is 52.3%.

On to `COc1cc(C(=O)/C=C/c2ccc3nc(-c4cc(F)cc(F)c4)sc3c2)cc(OC)c1OC`, for which the growth is 120%.

Regarding `COc1cc(NC2CCC(=O)N2c2ccc(Cl)cc2Cl)cc(OC)c1OC` (stereo not drawn), the growth is 110%.

The values above are taken from PubChem BioAssay (NCI).
